# Reference: the supplement of paper PMC10732440
# ± gives the standard deviation of the averaged measurements.
# Tested on: Caenorhabditis elegans N2 infected with Nematocida parisii ERTm1
# Assay: progeny production relative to DMSO uninfected control; higher = more progeny despite microsporidia infection (inhibition of infection with low host toxicity)
# Conditions: infection time 6 days
# Procedure, shortened: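 Progeny production is reported as a percentage of spore-free vehicle wells and averaged across replicates. It was measured after bleach-synchronised wild-type C. elegans L1 larvae (100 per well) spent 6 days shaking at 21°C in K-medium with E. coli OP50, 15,000 N. parisii spores/μL and compound at 100 μM or 40 μM in 1% DMSO. Counting used Rose Bengal staining, flatbed scanning and WorMachine, and each compound and dose was tested three times.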
SMILES,progeny production (40 µM) [%],progeny production (100 µM) [%]
COc1ccc(OCc2ccc(COc3c(Cl)cccc3Cl)cc2)c(Cl)c1,5.83 ± 3.1,12.3 ± 5.3
COc1cc(NC(=O)CN2C(=O)NC(c3ccccc3)(c3ccccc3)C2=O)cc(OC)c1,3.5 ± 1,15.8 ± 11
CC(N)C12CC3CC(CC(C3)C1)C2 (stereo not given),3.85 ± 0.59,6.21 ± 1.8
CS(=O)(=O)c1ccc(Oc2ccc(Cl)cc2)cc1,2.98 ± 0.48,13.1 ± 9.1
CCCCCc1ccc(C(=O)NCCn2cc(CCCCCc3c[nH]c(N)n3)nn2)cc1,8.32 ± 7.4,2.61 ± 1.4
COc1cccc(N2CCN(C3=Nc4c(F)cccc4[C@H](CC(=O)O)N3c3cc(C(F)(F)F)ccc3OC)CC2)c1,6.01 ± 2.9,14.7 ± 7.5
CCc1cc(O)c(Oc2cccnc2N)cc1F,6.17 ± 3.4,10.2 ± 5.5
O=C(Nc1ccc(N2CCN(C(=O)c3ccccc3)CC2)cc1)c1ccc2c(c1)OCO2,5.03 ± 1.4,15.6 ± 10
Nc1nc(O)c(Br)c(-c2cccc(Cl)c2)n1,4.12 ± 0.52,12.1 ± 5.2
NS(=O)(=O)c1ccc(NC(=O)NC(c2ccccc2)c2ccccc2)cc1,6.18 ± 1.6,16.9 ± 14
COc1cc(Cc2cc(N)nc(N)n2)cc(OC)c1OC,5.56 ± 1.2,19.2 ± 12
CCc1ccc(C2CC(C(F)(F)F)n3ncc(C(=O)NCc4ccc(OC)cc4)c3N2)cc1 (stereo not given),8.73 ± 4.8,7.32 ± 3.4
O=C(NO)C1(CS(=O)(=O)c2ccc(Oc3ccc(Cl)cc3)cc2)CCOCC1,5.79 ± 0.11,7.72 ± 4.5
N#Cc1c(F)c(Cl)c(NCc2ccccc2)c(C#N)c1F,32.6 ± 17,15 ± 3.8
CC(C)(C)NC(=O)[C@@H]1C[C@@H]2CCCC[C@@H]2CN1C[C@@H](O)[C@H](Cc1ccccc1)NC(=O)[C@H](CC(N)=O)NC(=O)c1ccc2ccccc2n1,6.54 ± 4.7,6.35 ± 4.1
